Assay results: PubChem BioAssay
For some assays here: Measured potencies and affinities stand elsewhere. Active and inactive are the calls of the source. Unless noted, the limit is not given here; nearly all actives have IC50 up to about 0.91 µM.

Target: Protein kinase 7 (PK7), Plasmodium falciparum 3D7 (PF3D7_0213400) (UniProt Q7YTF7)
Test: inhibition of Plasmodium PK7 catalytic activity – biochemical, TCAMS antimalarial set, Kinase-Glo luminescence (AID 1159587; call rule not given here)
Details: recombinant PfPK7, Kinase-Glo ATP depletion luminescence

Sequence of Protein kinase 7 (PK7), Plasmodium falciparum 3D7 (PF3D7_0213400) (Q7YTF7 1-343): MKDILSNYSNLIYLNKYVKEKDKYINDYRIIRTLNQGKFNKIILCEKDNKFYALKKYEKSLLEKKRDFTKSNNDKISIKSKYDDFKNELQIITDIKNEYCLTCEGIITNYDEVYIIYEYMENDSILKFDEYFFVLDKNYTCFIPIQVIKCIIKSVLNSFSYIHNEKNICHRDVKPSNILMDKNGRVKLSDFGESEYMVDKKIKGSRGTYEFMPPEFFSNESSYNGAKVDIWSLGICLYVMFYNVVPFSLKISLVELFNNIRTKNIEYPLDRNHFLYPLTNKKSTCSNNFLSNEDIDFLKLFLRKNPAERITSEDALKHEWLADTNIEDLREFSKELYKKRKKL

Structure (SMILES)	outcome
COc1cc2nc(C)nc(Nc3ccc(Oc4ccccc4)cc3)c2cc1OC	inactive
Cc1ccc(CN(Cc2ccc(C(=O)N(C)C)cc2)Cc2ccc3c(c2)OCCO3)cc1C	inactive
Cc1cc(CN2CC[C@H](NC(=O)c3ccc(Cl)c(Cl)c3)C2)ccc1OCCCN(C)C	inactive
O=C(Nc1cccc(-c2csc(-c3nc4ccccc4[nH]3)c2)c1)c1ccoc1	inactive
CCC[C@@H]([C@@H](CC1CCCCC1)C(=O)NC(C(=O)Nc1nccs1)C(CC)c1ccccc1)N(O)C=O (stereo not given in full)	inactive
FC(F)(F)c1ccc2nc(-c3ccc(-c4ccc(CNCc5cnn(-c6ccccc6)n5)cc4)s3)[nH]c2c1	inactive
CN1CCN(CC(=O)Nc2cccc(-c3cccc(-c4nc5ccc(F)cc5[nH]4)c3)c2)CC1	inactive
CN(C)c1ccc(CN2CCC(NC(=O)c3ccc(-c4ccc(N(C)C)cc4)s3)CC2)cc1	inactive
CN1CCC(NCc2cccc(-c3ccc(S(=O)(=O)NCCN4CCCC4)s3)c2)CC1	inactive
CC(C)Oc1cccc(-c2ccc(C(=O)NCC3CCCN(Cc4cccc(C(F)(F)F)c4)C3)s2)c1 (stereo not given)	inactive
Cc1cc(NN=Cc2ccc(F)cc2)c2cccc(C)c2n1	inactive
N#Cc1cccc(Nc2nccc(NCC(O)c3ccc(C(F)(F)F)cc3)n2)c1 (stereo not given)	inactive
NC(=NCCc1ccccc1Cl)c1ccc2ccccc2c1	inactive
CCOC(=O)c1cncc(/C=C/c2cc(C)cnc2N)c1	inactive
O=[N+]([O-])c1cccc(CNCC2CCN(Cc3ccc(C(F)(F)F)cc3)CC2)c1	inactive
CCOC(=O)COc1cccc(CNc2ccc3nc(N)nc(N)c3c2)c1	inactive
CS(=O)(=O)c1ccc(CCNCc2ccc(-c3ccc(CN(C(=O)C4CCCC4)C4CCN(Cc5ccccc5)CC4)cc3)nc2)cc1	inactive
CNS(=O)(=O)CCNCc1ccc(-c2ccc3ncnc(Nc4ccc(OCc5ccccc5)cc4)c3c2)o1	inactive
CC(C)c1ccc(NC(=O)c2ccc(C(=O)NCC3CCN(CC4CCCCC4)CC3)cc2)cc1	inactive
CCCNCc1ccc(-c2ccc(CN(CCOC)C(=O)c3cscn3)cc2)nc1	inactive

Structure (SMILES)	outcome
CCNc1cc(C(=O)N[C@@H](Cc2ccccc2)[C@H](O)CN[C@H](C)C(C)(C)C)cc(N2CCCCS2(=O)=O)c1	inactive
O=C(Nc1ccc(C(=O)N2CCN(CCN3CCN(c4cccc(C(F)(F)F)c4)CC3)CC2)cc1)c1ccc(C(F)(F)F)cc1	inactive
O=C(/C=C/c1ccc(Cl)c(Cl)c1)N1CCN(C(=O)Nc2ccc(C(F)(F)F)cc2)CC1	inactive
Cc1[nH]c(C)c(-c2ccc(-c3ccc(F)cc3)nc2)c(=O)c1Br	inactive
Cc1nc(N)nc(N)c1OCCCOc1ccccc1Br	inactive
FC(F)(F)c1ccc2nc(-c3cccc(-c4ccc(CNCC5CCCO5)cc4)c3)[nH]c2c1 (stereo not given)	inactive
Cc1noc(C)c1-c1cccc(CNCc2ccc(-c3ccc(-c4nc5c(C)cccc5[nH]4)cc3)cc2)c1	inactive
Cc1cc(C2CCN(CCCCNC(=O)c3ccc(-c4ccc(C(F)(F)F)cc4)cc3)CC2)c(C)cc1OCCO	inactive
COC(=O)c1cccc(CN(CCC(O)(C(F)(F)F)C(F)(F)F)C(=O)CC2CCCC2)c1	inactive
Cc1[nH]c(C)c(-c2ccc(-c3ccccc3C(F)(F)F)nc2)c(=O)c1Br	inactive
CCNc1cc(C(=O)N[C@@H](Cc2ccccc2)[C@H](O)CNCc2cc(C#N)ccc2OC)cc(N2CCCC2=O)c1	inactive
CO/C(=C\C=C\c1cc2cc(Cl)c(Cl)cc2[nH]1)C(=O)NCCCNC12CC3CC(CC(C3)C1)C2	inactive
O=c1[nH]c2ccc(Nc3nccc(NCCc4ccccc4)n3)cc2[nH]1	inactive
COc1ccc2nccc([C@@H](O)CN3CCC(NCc4ccc5c(c4)NC(=O)CO5)CC3)c2c1	inactive
CCOC(=O)c1ccc(NC(=O)Nc2ccc(-c3ccc(-c4nc5ccc(C(F)(F)F)cc5[nH]4)cc3)cc2)cc1	inactive
Cc1cccc2[nH]c(-c3ccc(-c4cccc(CN5CCCC5CN)c4)cc3)nc12 (stereo not given)	inactive
COc1ccc(NC(=O)/C=C/c2ccccc2Cl)cc1OCCN1CCC(N2CCCCC2)CC1	inactive
COc1cc(C2=NN(S(=O)(=O)c3c(Cl)cc(Cl)cc3Cl)CCCC2)ccc1Cl	inactive
CC(C)NCc1ccc(-c2cccc(NC(=O)c3ccc(F)cc3)c2)cc1	inactive
CCCc1ccc(C(=O)N2[C@@H](c3nccs3)[C@@H](C(N)=O)C[C@@]2(CC(C)C)C(=O)O)cc1	inactive

Target: Calcium-dependent protein kinase 4 (Plasmodium falciparum (isolate 3D7)) (UniProt Q8IBS5)
Test: PfCDPK4 kinase inhibitors, biochemical, TCAMS library (AID 1159588)
Details: recombinant PfCDPK4, Kinase-Glo ATP depletion luminescence

Sequence of Calcium-dependent protein kinase 4 (Plasmodium falciparum (isolate 3D7)) (Q8IBS5 whole entry, looked up): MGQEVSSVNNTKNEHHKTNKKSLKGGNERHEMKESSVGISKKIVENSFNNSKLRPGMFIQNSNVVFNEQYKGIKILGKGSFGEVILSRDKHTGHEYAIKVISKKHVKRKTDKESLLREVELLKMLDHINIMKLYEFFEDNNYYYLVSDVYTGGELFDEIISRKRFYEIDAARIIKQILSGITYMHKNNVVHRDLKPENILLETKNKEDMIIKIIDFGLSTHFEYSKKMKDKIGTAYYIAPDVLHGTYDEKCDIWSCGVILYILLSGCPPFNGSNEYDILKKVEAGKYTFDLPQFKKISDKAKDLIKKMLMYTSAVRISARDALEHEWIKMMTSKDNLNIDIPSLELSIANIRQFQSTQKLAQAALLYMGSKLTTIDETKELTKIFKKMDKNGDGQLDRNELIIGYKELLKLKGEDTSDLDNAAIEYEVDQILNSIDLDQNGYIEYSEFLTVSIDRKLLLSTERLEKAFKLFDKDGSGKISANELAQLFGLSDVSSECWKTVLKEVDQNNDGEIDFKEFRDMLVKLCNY

Structure (SMILES)	outcome
COc1cc2nc(C)nc(Nc3ccc(Oc4ccccc4)cc3)c2cc1OC	inactive
Cc1ccc(CN(Cc2ccc(C(=O)N(C)C)cc2)Cc2ccc3c(c2)OCCO3)cc1C	inactive
Cc1cc(CN2CC[C@H](NC(=O)c3ccc(Cl)c(Cl)c3)C2)ccc1OCCCN(C)C	inactive
O=C(Nc1cccc(-c2csc(-c3nc4ccccc4[nH]3)c2)c1)c1ccoc1	inactive
CCC[C@@H]([C@@H](CC1CCCCC1)C(=O)NC(C(=O)Nc1nccs1)C(CC)c1ccccc1)N(O)C=O (stereo not given in full)	inactive
FC(F)(F)c1ccc2nc(-c3ccc(-c4ccc(CNCc5cnn(-c6ccccc6)n5)cc4)s3)[nH]c2c1	inactive
CN1CCN(CC(=O)Nc2cccc(-c3cccc(-c4nc5ccc(F)cc5[nH]4)c3)c2)CC1	inactive
CN(C)c1ccc(CN2CCC(NC(=O)c3ccc(-c4ccc(N(C)C)cc4)s3)CC2)cc1	inactive
CN1CCC(NCc2cccc(-c3ccc(S(=O)(=O)NCCN4CCCC4)s3)c2)CC1	inactive
CC(C)Oc1cccc(-c2ccc(C(=O)NCC3CCCN(Cc4cccc(C(F)(F)F)c4)C3)s2)c1 (stereo not given)	inactive
Cc1cc(NN=Cc2ccc(F)cc2)c2cccc(C)c2n1	inactive
N#Cc1cccc(Nc2nccc(NCC(O)c3ccc(C(F)(F)F)cc3)n2)c1 (stereo not given)	inactive
NC(=NCCc1ccccc1Cl)c1ccc2ccccc2c1	inactive
CCOC(=O)c1cncc(/C=C/c2cc(C)cnc2N)c1	inactive
O=[N+]([O-])c1cccc(CNCC2CCN(Cc3ccc(C(F)(F)F)cc3)CC2)c1	inactive
CCOC(=O)COc1cccc(CNc2ccc3nc(N)nc(N)c3c2)c1	inactive
CS(=O)(=O)c1ccc(CCNCc2ccc(-c3ccc(CN(C(=O)C4CCCC4)C4CCN(Cc5ccccc5)CC4)cc3)nc2)cc1	inactive
CNS(=O)(=O)CCNCc1ccc(-c2ccc3ncnc(Nc4ccc(OCc5ccccc5)cc4)c3c2)o1	inactive
CC(C)c1ccc(NC(=O)c2ccc(C(=O)NCC3CCN(CC4CCCCC4)CC3)cc2)cc1	inactive
CCCNCc1ccc(-c2ccc(CN(CCOC)C(=O)c3cscn3)cc2)nc1	inactive

Structure (SMILES)	outcome
CCNc1cc(C(=O)N[C@@H](Cc2ccccc2)[C@H](O)CN[C@H](C)C(C)(C)C)cc(N2CCCCS2(=O)=O)c1	inactive
O=C(Nc1ccc(C(=O)N2CCN(CCN3CCN(c4cccc(C(F)(F)F)c4)CC3)CC2)cc1)c1ccc(C(F)(F)F)cc1	inactive
O=C(/C=C/c1ccc(Cl)c(Cl)c1)N1CCN(C(=O)Nc2ccc(C(F)(F)F)cc2)CC1	inactive
Cc1[nH]c(C)c(-c2ccc(-c3ccc(F)cc3)nc2)c(=O)c1Br	inactive
Cc1nc(N)nc(N)c1OCCCOc1ccccc1Br	inactive
FC(F)(F)c1ccc2nc(-c3cccc(-c4ccc(CNCC5CCCO5)cc4)c3)[nH]c2c1 (stereo not given)	inactive
Cc1noc(C)c1-c1cccc(CNCc2ccc(-c3ccc(-c4nc5c(C)cccc5[nH]4)cc3)cc2)c1	inactive
Cc1cc(C2CCN(CCCCNC(=O)c3ccc(-c4ccc(C(F)(F)F)cc4)cc3)CC2)c(C)cc1OCCO	inactive
COC(=O)c1cccc(CN(CCC(O)(C(F)(F)F)C(F)(F)F)C(=O)CC2CCCC2)c1	inactive
Cc1[nH]c(C)c(-c2ccc(-c3ccccc3C(F)(F)F)nc2)c(=O)c1Br	inactive
CCNc1cc(C(=O)N[C@@H](Cc2ccccc2)[C@H](O)CNCc2cc(C#N)ccc2OC)cc(N2CCCC2=O)c1	inactive
CO/C(=C\C=C\c1cc2cc(Cl)c(Cl)cc2[nH]1)C(=O)NCCCNC12CC3CC(CC(C3)C1)C2	inactive
O=c1[nH]c2ccc(Nc3nccc(NCCc4ccccc4)n3)cc2[nH]1	inactive
COc1ccc2nccc([C@@H](O)CN3CCC(NCc4ccc5c(c4)NC(=O)CO5)CC3)c2c1	inactive
CCOC(=O)c1ccc(NC(=O)Nc2ccc(-c3ccc(-c4nc5ccc(C(F)(F)F)cc5[nH]4)cc3)cc2)cc1	inactive
Cc1cccc2[nH]c(-c3ccc(-c4cccc(CN5CCCC5CN)c4)cc3)nc12 (stereo not given)	inactive
COc1ccc(NC(=O)/C=C/c2ccccc2Cl)cc1OCCN1CCC(N2CCCCC2)CC1	inactive
COc1cc(C2=NN(S(=O)(=O)c3c(Cl)cc(Cl)cc3Cl)CCCC2)ccc1Cl	inactive
CC(C)NCc1ccc(-c2cccc(NC(=O)c3ccc(F)cc3)c2)cc1	inactive
CCCc1ccc(C(=O)N2[C@@H](c3nccs3)[C@@H](C(N)=O)C[C@@]2(CC(C)C)C(=O)O)cc1	inactive
